Sampled rows, rich in hits. Any-hit rate of the full collection: about 5.7%.
hgDAF12 agonist = H. glycines DAF-12 receptor agonists, primary screen, cell-based, luminescence, HEK293, GAL4 fusion, UAS-luciferase | Nuclear hormone receptor DAF-12 (Heterodera glycines), GAL4 fusion | HEK293 GAL4-hgDAF12 UAS-luciferase reporter, agonist luminescence; normalized to butyrate control | activation, % at 6.8 µM | actives 1.8% (n = 370,000) | AID 687014, 2013;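 active means activation above a cutoff set at the mean of all screened compounds plus 3 SD, cut at about 10% in these data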;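 further: 0% = DMSO wells and 100% = sodium butyrate wells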
DAX1 inh-1 = DAX1 (NR0B1) inhibitors on StAR promoter, primary screen, cell-based, luminescence, SF-1 (NR5A1), full-length DAX-1. inhibition, % at 6.8 µM. HEK293T StAR-luciferase reporter, SF-1/DAX-1 repression relief. actives 1.1% (n = 370,000);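 active means inhibition above the mean over all tested compounds plus 3 SD, cut at about 3.6% in these data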;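 further: 0% = DAX-1 cells with DMSO and 100% = cells lacking DAX-1 with DMSO; higher inhibition means more luminescence from relief of DAX-1 repression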
AHR activator = AHR activators, primary screen, cell-based, luminescence, luciferase reporter, human | Aryl hydrocarbon receptor (Homo sapiens), P35869 | AHR-responsive luciferase reporter cells | activation, % at 5 µM | actives 2.5% (n = 320,000); in the data active means activation above about 47%;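 further: 0% = vehicle wells and 100% = reference agonist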
DAX1 inh-2 = DAX1 (NR0B1) inhibitors, primary screen, cell-based, HEK293, Gal4-DAX1, luciferase luminescence. Nuclear receptor subfamily 0 group B member 1 (Homo sapiens), P51843. HEK293 Gal4-DAX1 luciferase reporter. inhibition, % at 6.75 µM. actives 0.99% (n = 340,000);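 active means inhibition above the mean over all tested compounds plus 3 SD, cut at about 4.2% in these data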;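 further: 0% = DAX1-transfected cells with DMSO and 100% = empty-vector control cells with DMSO; inhibition shows as a rise in luminescence from relieved DAX1 repression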
Target sequence (P51843 207-470 limits assumed): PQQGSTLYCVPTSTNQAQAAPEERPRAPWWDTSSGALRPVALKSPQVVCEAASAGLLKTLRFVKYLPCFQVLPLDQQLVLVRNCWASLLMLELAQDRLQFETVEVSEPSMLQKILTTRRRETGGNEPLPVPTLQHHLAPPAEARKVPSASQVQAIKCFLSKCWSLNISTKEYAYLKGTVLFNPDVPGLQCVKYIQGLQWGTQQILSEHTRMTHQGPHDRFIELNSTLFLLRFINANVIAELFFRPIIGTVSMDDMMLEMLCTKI
hcDAF-12 act = H. contortus DAF-12 nuclear receptor activators, primary screen, cell-based, luminescence, HEK293, lit1-tk-luc reporter. HEK293 hcDAF-12 lit1-tk-luc reporter; 0% DMSO, 100% Δ7-dafachronic acid. activation, % at 6.8 µM. actives 1.4% (n = 370,000). AID 652067, 2013;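 active means activation above the mean of all tested compounds plus 3 SD, cut at about 5.5% in these data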;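 further: 100% = response to 3 µM Δ7-dafachronic acid high control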
ssDAF-12 act = S. stercoralis DAF-12 nuclear receptor activators, primary screen, cell-based, luminescence, HEK293, GRIP1 co-expression, lit1-tk-luc; Nuclear hormone receptor DAF-12 (Strongyloides stercoralis); HEK293 ssDAF-12/GRIP1 lit1-tk-luc reporter; % of 3 µM dafachronic acid response; activation, % at 6.8 µM; actives 1% (n = 370,000);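 active means activation above the mean over all tested compounds plus 3 SD, cut at about 0.9% in these data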;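 further: 0% = DMSO-only wells and 100% = 3 µM delta7-dafachronic acid wells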
Numbers without * were called inactive; · = no result given.

SMILES | hgDAF12 agonist | DAX1 inh-1 | AHR activator | DAX1 inh-2 | hcDAF-12 act | ssDAF-12 act
Cc1ccc(N/N=C/c2cccnc2)cc1 | 3 | 1 | 11 | 0 | 0 | -2
O=C(Nc1cccc(S(=O)(=O)Nc2ccc(Cl)cc2)c1)c1ccccn1 | -3 | -5 | 1 | -1 | -2 | -2
O=C(Cc1ccccc1)NC1c2ccccc2-c2ccccc21 | 1 | 0 | 10 | 1 | -2 | -2
CNC(=S)N=Nc1c(O)[nH]c2ccccc12 | 0 | -1 | 40 | 0 | 5.6* | -1
COc1ccccc1NS(=O)(=O)c1cccc(C(=O)OCC(=O)Nc2cc(C)on2)c1 | -1 | 0 | 1 | -1 | 1 | -1
O=c1cc(-c2cccc(Cl)c2)oc2cccc(O)c12 | 3 | 1 | 34 | 0 | 3 | 0
COc1cccc(Nc2nc(C)nc3c2oc2ccccc23)c1 | 3 | 0 | 1 | -1 | -2 | -2
Oc1ccc(C2CNCc3sccc32)cc1O (stereo not drawn) | 0 | 0 | -1 | 0 | -2 | 1.0*
COc1ccc(OC)c(CNC(=O)CCS(=O)(=O)c2ccc3c(c2)oc(=O)n3C)c1 | -3 | -1 | 5 | 0 | -1 | -2
CC(C)c1ccccc1-n1c(SCC(=O)N2CCc3ccccc3C2)nc2ccccc2c1=O | -8 | -1 | -1 | -1 | -2 | -2
Cc1ccc(-c2cc(N)n(-c3ccccc3)n2)cc1 | 11* | 2 | 4 | 1 | 3 | 0
O=c1c2[nH]c3ccccc3c2nc2n1CCCS2 | 4 | 0 | 66* | · | 3 | 0
CN(C1CCCCC1)S(=O)(=O)c1ccc2c(c1)c(=O)c(C(=O)NCCCN1CCCC1)cn2C | 2 | 1 | -1 | 4.9* | 1 | -2
CCn1c2ccccc2c2cc(C=NNC(=O)c3ccoc3C)ccc21 | 11* | -2 | · | · | -1 | -1
O=C(Cc1ccc(Br)cc1)NC1CCCCC1 | 0 | 0 | 7 | 1 | 1 | -2
CC(NC(=O)CSc1ncccc1C(=O)O)C1CC2CCC1C2 (stereo not drawn) | 0 | 0 | 1 | 5.1* | -1 | -1
O=C(Nc1ccc(Cl)cc1)Nc1ccccc1CC[N+](=O)[O-] | 5 | 0 | 67* | 1 | 6 | 0
CN(C)C(=O)c1cccc(-c2csc(N3CCC(C(N)=O)CC3)n2)c1 | 3 | 0 | 9 | · | 1 | -1
O=C1CCN(C(=O)c2ccc(Cl)cc2)N1 | -3 | 0 | -1 | 2 | 1 | -1
O=C(Nc1cccc(C(F)(F)F)c1)c1cccnc1NCCO | 2 | 0 | 52* | -2 | -1 | -1
Cc1ccc(C)c(NC(=O)CN(C)C(=O)CC2OC(=O)c3ccccc32)c1 (stereo not drawn) | 2 | 0 | -1 | 1 | 0 | -1
COC(=O)C1=C(C)N(c2ccc(OC)cc2)C(C)=C(C(=O)OC)C1c1ccccc1 | 0 | 0 | 1 | 4.9* | 1 | 0
COc1ccc2[nH]c(-c3cccc(F)c3)cc(=O)c2c1 | -1 | 0 | 58* | 3 | 3 | 0
CCCOc1ccccc1NC(=O)/C=C/c1ccc(OC)c(S(=O)(=O)N2CCOCC2)c1 | -2 | -1 | · | 0 | -1 | -2
CC(=O)Nc1ccc(NC(=O)CNC(=O)COc2ccccc2)cc1 | 1 | -1 | 0 | 2 | -1 | -1
COc1ccc(CN2C[C@H](COCc3ccccc3)Oc3cccc(N4CCCC4)c3S2(=O)=O)cc1 | 2 | 0 | · | · | 0 | -1
COC(=O)Nc1nnc(-c2ccccc2Cl)s1 | 9 | 1 | 55* | -1 | 2 | 0
